Source: PubChem BioAssay (several laboratories)
Autofluor counter – flagged as autofluorescent in microsphere protease counterscreen; compound autofluorescence counterscreen, microsphere flow cytometry; stronger effect = higher value; fluorescence intensity (concentration not given with the values); hit rate 3.1% among 360,000; AID 624483; in the data active = fluorescence intensity above about 16000; inconclusive = no clear call, values can overlap the other calls
GDH-TPI inh – GDH-TPI coupling enzyme inhibitors, primary screen, artefact control for M. tuberculosis FBA inhibitor project, biochemical, absorbance, full deck; GDH-TPI coupled enzyme counterscreen, NADH absorbance; inhibition, % at 4.8 µM; AID 588335, 2011; hit rate 1.2% among 360,000; in the data active = inhibition above about 30%;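 also: 0% = DMSO wells and 100% = wells lacking the enzyme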
BoNT-A LC inh2 – BoNT/A light chain protease inhibitors, primary screen, biochemical, flow cytometry, MLPCN library; Botulinum neurotoxin type A light chain protease (Clostridium botulinum A str. ATCC 3502); multiplex microsphere protease substrate cleavage; inhibition, % at 10 µM; hit rate 0.17% among 360,000; AID 588499, 2011; also: plate controls were buffer without enzyme for full effect and enzyme alone for no effect
Mtb FBA inh – Mtb FBA enzyme inhibitors, primary screen, biochemical, fluorescence, strain H37Rv; Fructose-bisphosphate aldolase (Mycobacterium tuberculosis (strain ATCC 25618 / H37Rv)), …; AID 588726, 2011; purified M. tuberculosis FBA, fluorescence read-out; inhibition, % at 1 µM; hit rate 2.3% among 360,000; in the data active = inhibition above about 27%;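 also: 0% = vehicle and 100% = reference inhibitor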
Target sequence (P9WQA3 whole entry, looked up): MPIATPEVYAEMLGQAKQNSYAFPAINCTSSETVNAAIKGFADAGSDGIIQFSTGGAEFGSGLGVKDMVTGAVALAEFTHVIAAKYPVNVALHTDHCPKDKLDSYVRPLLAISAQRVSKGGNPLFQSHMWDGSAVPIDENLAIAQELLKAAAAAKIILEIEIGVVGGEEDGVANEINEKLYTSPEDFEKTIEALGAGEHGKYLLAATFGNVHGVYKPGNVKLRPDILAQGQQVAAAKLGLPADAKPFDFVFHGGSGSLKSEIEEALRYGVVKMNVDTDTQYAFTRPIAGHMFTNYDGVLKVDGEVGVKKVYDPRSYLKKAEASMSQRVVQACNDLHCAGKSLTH
Anthrax LF prot – Bacillus anthracis LF protease inhibitors, primary screen, biochemical, multiplex microsphere, MLPCN library; inhibition, % at 10 µM; Lethal factor (Bacillus anthracis), P15917; hit rate 0.12% among 360,000; multiplex microsphere protease cleavage assay; also: plate controls were buffer without enzyme for full effect and enzyme alone for no effect
BoNT F protease – BoNT/F light chain protease inhibitors, primary screen, biochemical, flow cytometry, MLPCN library; AID 588497, 2011; Multiplex microsphere protease cleavage assay; hit rate 0.22% among 360,000; Botulinum neurotoxin type F light chain protease (Clostridium botulinum); inhibition, % at 10 µM; in the data active = inhibition above about 35%, passing the limit was not always enough; inconclusive = no clear call, values can overlap the other calls; also: plate controls were buffer without enzyme for full effect and enzyme alone for no effect
Starred values were filed as active, the others as inactive; ? = inconclusive; . = no result shown; ! = a repeat was not active. In the library only some 6.6% were active in any assay of this set; here they are far more common. Rule as the data show it, unless noted: active = inhibition above about 30%; inconclusive = no clear call, values can overlap the other calls; inactive = below that.

SMILES	Autofluor counter	GDH-TPI inh	BoNT-A LC inh2	Mtb FBA inh	Anthrax LF prot	BoNT F protease
CCOC(=O)N1CCC(NC(=O)c2cc(-c3ccc(OC)cc3)nc3ccccc23)CC1	5309	19	-1	12	1	-1
O=C(Nc1ccc(N2CCN(C(=O)c3ccccc3)CC2)c(Cl)c1)c1ccc(Br)o1	23206*	4	-1	3	-6	-3
NS(=O)(=O)c1ccc(N/N=C/C=C/c2ccccc2[N+](=O)[O-])cc1	5856	29	-2	-6	-3	-5
Cc1cc(O)ccc1N=Cc1c(C(F)(F)F)[nH][nH]c1=O	2162	2	0	-3	-2	-3
COc1ccccc1NC(=O)c1cc(N)cc(C(=O)Nc2ccccc2OC)c1	5499	7	1	0	-3	7
Cc1ccc(C(=O)N/N=C\c2ccc(-c3ccc([N+](=O)[O-])cc3)o2)cn1	4812	16	?	-6	1	?
Cc1ccc(C2=CC(=O)C[C@H](c3ccc(F)cc3)C2)cc1	2966	14	0	1	1	-4
C=CCn1c(CNC(=O)c2ccco2)nnc1SCC(=O)N1c2ccccc2Sc2ccccc21	18468*	6	11	3	-17	14
NS(=O)(=O)c1ccc(CNC(=O)NC23CC4CC(CC(C4)C2)C3)cc1	17603*	0	?	0	-16	11
CCn1c(=O)cc(OCC(=O)Nc2cc(C)ccn2)c2ccccc21	22556*	-8	0	0	-1	1
CCCc1c(O)nc(SCCN(CC)CC)[nH]c1=O	4692	-2	-1	-13	5	-5
O=C(/C=C/c1cccs1)Nc1ccc(S(=O)(=O)Nc2ncccn2)cc1	4678	45*	0	2	-4	-2
Cc1c(C(=O)O)cccc1-n1c(C)cc(/C=C(/C#N)C(=O)NCc2ccccc2)c1C	4221	13	-1	0	-5	2
COc1ccc(-n2c(=O)cc(N3CCOCC3)[nH]c2=O)cc1	19939*	8	-1	2	-1	1
Cc1ccc(/C=N/Nc2nc(C)cc(C)n2)cc1	3920	11	-2	2	1	?
O=C1CCN(Cc2ccccc2)CCN1CCO	3510	10	-2	6	-13	-7
COc1cccc(-c2cc(C(=O)Nc3ccc(OC)c(OC)c3)no2)c1	19835*	-6	1	-1	-1	1
Oc1c(C(Nc2nccs2)c2ccc(C(F)(F)F)cc2)ccc2cccnc12 (stereo not drawn)	4904	8	1	124*	6	9
O=C1N=C(N2C=CC(=C3C=CNC=C3)C=C2)/C(=C/N=NC(=O)c2ccccc2)S1	5814	10	1	-7	-1	5
Cc1cc(C)n2c(NCc3ccccc3)c(-c3cc4ccccc4o3)nc2n1	9246	.	2	.	-6	-29
CCn1c(-c2ccco2)nc2ccccc21	2934	-10	1	16	-2	7
NNC(=O)C=C1CCN(c2ncc(C(F)(F)F)cc2Cl)CC1	20786*	-1	2	4	-8	2
Cc1nc(-c2ccccn2)nc(N(C)c2ccccc2)c1Cl	3573	0	2	0	2	?
CCOc1ccc(S(=O)(=O)Nc2ccccc2SC)cc1	24042*	6	-2	1	-4	-4
CC(=O)N1CCN(Cc2nc3cc(NC(=O)COc4cccc(C)c4)ccc3n2C)CC1	3025	5	-3	5	-5	-2
SMILES	Autofluor counter	GDH-TPI inh	BoNT-A LC inh2	Mtb FBA inh	Anthrax LF prot	BoNT F protease
O=C(Cn1cnc2ccccc2c1=O)Nc1ccc2c(c1)CCC2	23574*	-7	-1	-1	-2	1
Cc1c(CCC(=O)N2C[C@H]3C[C@@H](C2)c2cccc(=O)n2C3)c(=O)oc2c(C)c(O)ccc12	5111	8	0	191*	0	-3
COc1cc2c(cc1OC)n(CC(=O)NC1CCCCCC1)n1c(C)cc(=O)nc21	4595	12	0	113*	-5	8
Cc1ncc(CO)c(CO)c1O	5273	10	0	4	0	-3
CC(=O)NC(c1ccco1)c1cc(Cl)c2ccc(Cl)nc2c1O (stereo not drawn)	3910	3	0	-1	-4	-12
COC(=O)c1ccc(OCC2c3cc(OC)c(OC)cc3CCN2C(=O)c2ccco2)cc1 (stereo not drawn)	19776*	-4	3	-2	-8	4
CCN=c1scc(-c2ccco2)n1/N=C/c1ccc(OC)c(O)c1	24329*	32*	?	-1	-2	-4
CC(=O)c1nnn(-c2nc(N)nc(N(c3ccccc3)c3ccccc3)n2)c1C	22006*	17	?	0	-2	-1
O=C1CCCN1CN(C(=O)c1ccc2c(c1)OCO2)c1ccc(F)cc1	21432*	-5	?	0	-3	-7
COc1ccc(Nc2nc(NCCO)nc(N3CCCC3)n2)cc1	3941	1	0	2	-2	0
CCCC1(c2ccccc2)NC(=O)N(CC(=O)c2[nH]c(C)c(C(=O)OCC)c2C)C1=O (stereo not drawn)	2244	3	0	0	-1	2
COc1ccc(/C=C/C(=O)NCc2cnn(C)c2C)cc1COc1ccc(Br)cc1	23817*	6	-2	-1	-2	-4
O=C1CCCC2=C1C(c1cccnc1)Nc1ccccc1N2 (stereo not drawn)	3921	31*	0	-14	5	-5
COCCNC(=O)c1c(N)n(-c2ccccc2)c2nc3ccccc3nc12	5845	18	6	148*	2	-2
CCCCCCC(=O)NNC(=O)CC(=O)Nc1ccccc1C(=O)O	1721	6	2	7	9	21
CCOC(=O)c1cc(C)[nH]c(=O)c1C#N	3661	-3	-1	161*	0	17
CCCSc1nc2c(c(=O)[nH]c(=O)n2C)n1Cc1ccc(C)cc1	21791*	3	1	-2	-2	1
COc1ccc(-n2nc(C(=O)NCC(=O)N3CCN(c4ccccn4)CC3)c3ccccc3c2=O)cc1	22175*	15	?	-1	-2	0
Nc1ncnc2c1ncn2[C@@H]1O[C@H](C(=O)NCc2ccc(OC(F)(F)F)cc2)[C@@H](O)[C@H]1O	4222	.	-2	1	-1	-10
COc1ccc(C(=O)c2ccccc2C(=O)c2ccccc2)cc1	3683	2	0	-4	-6	-7
